Compounds without any hit were thinned out: in the full panel of roughly 83,000, 20% have a hit.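 Cells were grown in 96-well plates and exposed to the test compound at a single concentration for 48 hours; results are reported as percent growth, with values below 10 considered active.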 A number with no mark means an inactive call. Calls of active or inactive are those of the source.

The values that follow come from PubChem BioAssay (NCI).

Some test systems named below: SR leukemia; RPMI-8226 leukemia; OVCAR-8 ovarian; OVCAR-5 ovarian; OVCAR-4 ovarian; SK-OV-3 ovarian; IGROV1 ovarian; OVCAR-3 ovarian; HS 578T breast; NCI/ADR-RES ovarian; T-47D breast; BT-549 breast; MDA-MB-435 melanoma; SW-620 colon; MCF7 breast; HCT-116 colon; HCC-2998 colon; KM12 colon.
What all share (assay): NCI-60 one-dose screen, 48 h (100 = growth as untreated, 0 = no growth, -100 = all killed)
Holding throughout (conditions): 10 µM unless noted

In the case of `C[C@]12CCc3c(ccc4cc(O)ccc34)[C@@H]1C[C@H](O)[C@@H]2O`, the growth with SR leukemia is 110%; in the experiment on RPMI-8226 leukemia, 97.1%; with OVCAR-8 ovarian, 94%; with OVCAR-5 ovarian it was 104%; with OVCAR-4 ovarian, 106%; in the experiment on SK-OV-3 ovarian, 106%. In addition, the growth in the experiment on IGROV1 ovarian was 103%; in the experiment with OVCAR-3 ovarian it was 96.7%; in the experiment on HS 578T breast, 84.9%; in the experiment on NCI/ADR-RES ovarian, 96%; in the experiment on T-47D breast it was 98.8%; in the experiment on BT-549 breast, 94.7%. Moreover, the growth is 99% in the experiment on MDA-MB-435 melanoma; 96.4% in the experiment with SW-620 colon; 132% with MCF7 breast; 104% with HCT-116 colon; 109% in the experiment with HCC-2998 colon; 108% with KM12 colon.
As to `CCOC(=O)c1nc2c3ccccc3cnn2c1C(=O)c1ccc(OC)cc1`, the growth in the experiment with SR leukemia is 90.6%; in the experiment with RPMI-8226 leukemia, 95.6%; in the experiment on OVCAR-8 ovarian it was 98.2%; in the experiment on OVCAR-5 ovarian, 106%; in the experiment with OVCAR-4 ovarian, 89.4%; in the experiment on SK-OV-3 ovarian, 81.6%. Further, the growth in the experiment with IGROV1 ovarian is 105%; with OVCAR-3 ovarian it was 110%; with HS 578T breast, 101%; in the experiment with NCI/ADR-RES ovarian, 94.4%; in the experiment on T-47D breast it was 85.9%; in the experiment with BT-549 breast, 98.2%. In addition, the growth in the experiment on MDA-MB-435 melanoma was 107%; in the experiment on SW-620 colon, 99.2%; in the experiment with MCF7 breast, 80.8%; in the experiment on HCT-116 colon it was 92%; in the experiment on HCC-2998 colon, 99.2%; in the experiment on KM12 colon, 102%.
As to `CCN1CCN(CC(=O)Nc2nc3ccc(NCc4ccc(C)cc4)cc3s2)CC1`, the growth is 7.22% (active) in the experiment on SR leukemia; 48.8% with RPMI-8226 leukemia; 85.9% in the experiment with OVCAR-8 ovarian; 80.5% in the experiment on OVCAR-5 ovarian; 75% in the experiment with OVCAR-4 ovarian; 91.5% with SK-OV-3 ovarian. Also, the growth in the experiment on IGROV1 ovarian is 91.4%; in the experiment on OVCAR-3 ovarian, 70.3%; with HS 578T breast it was 84.9%; with NCI/ADR-RES ovarian, 81.8%; in the experiment with T-47D breast it was 50.7%; in the experiment on BT-549 breast, 88%. The growth in the experiment with MDA-MB-435 melanoma was -41.8% (active); in the experiment with SW-620 colon, 44.2%; in the experiment with MCF7 breast it was 35.6%; in the experiment on HCT-116 colon, 13%; with HCC-2998 colon it was 80.9%; in the experiment with KM12 colon, 73%.
Turning to `COc1cc(Nc2nc3ccccc3cc2C(=O)Nc2ccc(F)c(F)c2)cc(OC)c1OC`, the growth in the experiment with SR leukemia is 29.6%; with RPMI-8226 leukemia, 21.8%; in the experiment on OVCAR-8 ovarian, 15.5%; in the experiment with OVCAR-5 ovarian it was 63.9%; with OVCAR-4 ovarian, 23%; with SK-OV-3 ovarian, 42.2%. For the same compound, the growth in the experiment with IGROV1 ovarian is 30.8%; with OVCAR-3 ovarian, 10.6%; with HS 578T breast, 61.2%; with NCI/ADR-RES ovarian it was 6.91% (active); in the experiment on T-47D breast, 9.25% (active); in the experiment with BT-549 breast it was 55.5%. For the same compound, the growth with MDA-MB-435 melanoma was 19.7%; in the experiment on SW-620 colon, 23%; in the experiment on MCF7 breast it was 12.8%; with HCT-116 colon, 6.91% (active); with HCC-2998 colon it was 45.3%; with KM12 colon, 20%.
Take `N#C/C(=C\c1ccccc1Cl)c1cc2ccccc2[nH]1`: the growth in the experiment with SR leukemia was 60%; in the experiment with RPMI-8226 leukemia it was 77.1%; in the experiment on OVCAR-8 ovarian it was 96.4%; in the experiment on OVCAR-5 ovarian, 95.8%; with OVCAR-4 ovarian, 96.4%; in the experiment with SK-OV-3 ovarian it was 76.3%. The growth is 84.7% with IGROV1 ovarian; 101% in the experiment on OVCAR-3 ovarian; 92.9% in the experiment on HS 578T breast; 95.5% in the experiment on NCI/ADR-RES ovarian; 38% with T-47D breast; 89.1% with BT-549 breast. Also, the growth in the experiment with MDA-MB-435 melanoma was 101%; in the experiment with SW-620 colon, 89%; with MCF7 breast it was 36%; in the experiment on HCT-116 colon it was 87.4%; in the experiment on HCC-2998 colon it was 111%; with KM12 colon, 82.6%.
In the case of `COc1cc2cc(NCc3ccncc3)nc(C)c2cc1OC`, the growth with SR leukemia is 70.9%; with RPMI-8226 leukemia, 106%; in the experiment on OVCAR-8 ovarian, 91.5%; with OVCAR-5 ovarian, 80.7%; with OVCAR-4 ovarian, 94.4%; with SK-OV-3 ovarian, 77.6%. Besides, the growth in the experiment on IGROV1 ovarian is 113%; in the experiment on OVCAR-3 ovarian it was 107%; with HS 578T breast, 83.5%; in the experiment with NCI/ADR-RES ovarian, 97.2%; in the experiment with T-47D breast, 71.2%; with BT-549 breast, 77.9%. Further, the growth with MDA-MB-435 melanoma was 106%; in the experiment on SW-620 colon it was 107%; in the experiment on MCF7 breast, 93.4%; in the experiment on HCT-116 colon, 93.1%; in the experiment on HCC-2998 colon, 106%; in the experiment with KM12 colon it was 109%.
With `COc1ccc(-c2ccc(-c3ccc(C(=N)N)cn3)o2)cc1Cl`, the growth with SR leukemia is -28.3% (active); with RPMI-8226 leukemia, -35.5% (active); in the experiment with OVCAR-8 ovarian, 12.3%; with OVCAR-5 ovarian it was 68.6%; in the experiment with OVCAR-4 ovarian, 38.8%; in the experiment with SK-OV-3 ovarian, 84.8%. Further, the growth was 68.7% in the experiment on IGROV1 ovarian; -13.2% (active) in the experiment on OVCAR-3 ovarian; 59.1% in the experiment with HS 578T breast; 82.8% with NCI/ADR-RES ovarian; 31.1% in the experiment with T-47D breast; 57.8% in the experiment on BT-549 breast. In addition, the growth in the experiment with MDA-MB-435 melanoma is -69.4% (active); with SW-620 colon, -50.3% (active); in the experiment on MCF7 breast it was -31.1% (active); in the experiment with HCT-116 colon, 0.389% (active); in the experiment on HCC-2998 colon, 67.5%; with KM12 colon, 16.4%.
Turning to `OCc1cc(CN2CCCCC2)c(O)c2ncccc12`, the growth in the experiment with SR leukemia was 27%; in the experiment on RPMI-8226 leukemia, 71.9%; in the experiment on OVCAR-8 ovarian, 50.5%; in the experiment with OVCAR-5 ovarian, 59.1%; in the experiment with OVCAR-4 ovarian it was 34.9%; in the experiment on SK-OV-3 ovarian, 49.4%. For the same compound, the growth with IGROV1 ovarian is 52.7%; with OVCAR-3 ovarian, 45%; in the experiment with HS 578T breast, 85.6%; in the experiment on NCI/ADR-RES ovarian, 8.71% (active); in the experiment with T-47D breast, 57.4%; in the experiment on BT-549 breast, 59.7%. For the same compound, the growth with MDA-MB-435 melanoma was 77%; in the experiment on SW-620 colon, 39.7%; in the experiment with MCF7 breast it was 44.7%; in the experiment with HCT-116 colon, 44.1%; with HCC-2998 colon, 51.6%; with KM12 colon, 30.2%.
